Active and inactive are the calls of the source. The calls were made as follows: active = hit-call score of the fitted dose curve at least 0.9, where 1 is the maximum; inactive = score below 0.9.
Assay: APR_HepG2_p53Act_24hr: Apredica 24-hour HepG2 Assay for p53 Activation (AID 2282913)
Details: high-content imaging, actives raise or lower the signal
Description: APR_HepG2_24hr is a cell-based, multiplexed-readout assay that uses HepG2, a human liver cell line, with measurements taken at 24 hours after chemical dosing in a 384-well plate.APR_HepG2_p53Act_24hr is one of 10 assay component(s) measured or calculated from the APR_HepG2_24hr assay. It is designed to make measurements of dna content, a form of viability reporter, as detected with fluorescence intensity signals by HCS Fluorescent Imaging technology.Data from the assay component APR_HepG2_p53Act_24hr was analyzed into 1 assay endpoint. This assay endpoint, APR_HepG2_p53Act_24hr, was analyzed with bidirectional fitting relative to DMSO as the negative control and baseline of activity. Using a type of viability reporter, measures of protein for gain or loss-of-signal activity can be used to understand the signaling at the pathway-level as they relate to the gene TP53. Furthermore, this assay endpoint can be referred to as a primary readout, because this assay has produced multiple assay endpoints where this one serves a signaling function. To generalize the intended target to other relatable targets, this assay endpoint is annotated to the dna binding intended target family, where the subfamily is tumor suppressor.
Cells were treated with dimethyl sulfoxide (DMSO) as a solvent control at a final concentration of 0.5% v/v or with compounds in DMSO with a resulting final DMSO concentration of 0.5% v/v. Compound treatment was done at concentrations of 0.39, 0.78, 1.56, 3.12, 6.24, 12.5, 25, 50, 100, and 200 uM in duplicate on each plate. Cells were treated with compounds for 1, 24, or 72 hr. Carbonyl […] m-chloro-phenylhydrazone (CCCP) and taxol were used as positive controls for mitochondrial function and cytoskeletal stability, respectively; DMSO served as the negative control for this experiment. Cells were fixed by the direct addition of 50 uL formaldehyde in Hank's Balanced Salt Solution (HBSS) to a final concentration of 3.7%. After incubation in the fixation medium for 30 min at room temperature (293-298 K), cells were rinsed twice with HBSS and treated with cell permeabilization buffer (16 uL of 0.5% Triton X-100) for 10 min at room temperature (293-298 K) before labeling. For mitochondrial membrane potential and mitochondrial measurements, pre-fixed cells were incubated with 50 uL of MitoTracker Red CMXRos (Invitrogen) at a concentration of 250 nM for 30 min before fixation. In the remaining cases, post-fixed cells were labeled by incubation with a multiplexed mixture of primary antibodies in HBSS for 60 min at room temperature (293-298 K) to detect immunoreactivity of c-Jun (1:500), phospho-histone H3 (1:100), phospho-histone H2A.x (1:200), p53 (1:400), alpha-tubulin (1:200) and Hoechst 33342 (2 ug/mL). Cells were labeled for multiplexed imaging on two separate plates: a) Hoechst 33342, MitoTracker Red, phospho-histone H3, and alpha-tubulin, and b) Hoechst 33342, phospho-histone H2A.x, and c-Jun. A final rinse with HBSS (50 uL) was performed before analysis. The primary and secondary antibodies for the proteins were phospho-histone H3 (rabbit anti-phospho-histone H3 and FITC-donkey anti-rabbit IgG), phospho-histone H2A.x (mouse anti-phospho-histone H2A.x and FITC-donkey anti-mouse IgG), c-Jun (rabbit anti-phospho-c-Jun and Cy3-donkey anti-rabbit IgG), p53 (sheep anti-p53 and Cy5-donkey anti-sheep IgG), alpha-tubulin (mouse anti-alpha-tubulin and Cy5-donkey anti-mouse IgG). These antibodies are available as the CellCiphr HepG2 assay kit (Millipore).Digital images of each well were captured using a Cellomics ArrayScan VTI (Thermo Scientific Cellomics) (0.8 NA objective, 0.63x optical coupler, and XF-93 filter set) at 20x magnification. The images were acquired using the autofocus feature of the ArrayScan instrument, which entails the following steps. First, the camera focuses on channel 1 (Hoechst 33342), where nuclei are identified. Second, a Z offset of 1 um is used for capturing mitochondria (MitoTracker Red). […]

| Structure (SMILES) | outcome | AC50 |
| --- | --- | --- |
| CCCCC(CC)CN1C(=O)C2C3C=CC(C3)C2C1=O (stereo not given) | inactive | – |
| OB(O)O | inactive | – |
| CC(=O)S[C@@H]1CC2=CC(=O)CC[C@]2(C)[C@H]2CC[C@@]3(C)[C@@H](CC[C@@]34CCC(=O)O4)[C@H]12 | – | 54.7 µM (active) |
| CCCCCCC(C)OC(=O)COc1nc(F)c(Cl)c(N)c1Cl (stereo not given) | inactive | – |
| O=C(Nc1ccc([N+](=O)[O-])cc1Cl)c1cc(Cl)ccc1O | – | 1.49 µM (active) |
| CC(C)(c1ccc(O)cc1)c1ccc(O)cc1 | inactive | – |
| CSC(=O)c1cccc2nnsc12 | inactive | – |
| CCOC(=O)c1ccc(O)cc1 | inactive | – |
| CC(C)(C)[C@@H](O)[C@@H](Cc1ccc(Cl)cc1)n1cncn1 | inactive | – |
| C#C[C@]1(O)CC[C@H]2[C@@H]3CCC4=CC(=O)CC[C@@H]4[C@H]3CC[C@@]21CC | inactive | – |
| CCOC(=O)COc1cc(-n2ncc(C(F)(F)F)c(C)c2=O)c(F)cc1Cl | inactive | – |
| CCCCC(CC)COC(=O)c1ccccc1C(=O)O (stereo not given) | inactive | – |
| COC(=O)c1ccccc1C(=O)O | inactive | – |
| CC1(C)C(C=C(Cl)Cl)C1C(=O)OCc1cccc(Oc2ccccc2)c1 (stereo not given) | inactive | – |
| c1ccc(Nc2ccccc2)cc1 | inactive | – |
| CCOC(=O)[C@H](C)Oc1ccc(Oc2nc3ccc(Cl)cc3o2)cc1 | inactive | – |
| CCCOC(=O)c1ccc(C(=O)OCCC)nc1 | inactive | – |
| CCCCOC(=O)[C@@H](C)Oc1ccc(Oc2ccc(C(F)(F)F)cn2)cc1 | inactive | – |
| COC(=O)c1cccc(C)c1S(=O)(=O)NC(=O)Nc1nc(OCC(F)(F)F)nc(N(C)C)n1 | inactive | – |
| O=C(c1ccccc1)C1CCCCC1 | inactive | – |

| Structure (SMILES) | outcome | AC50 |
| --- | --- | --- |
| COC(=O)c1ccc(CNS(C)(=O)=O)cc1S(=O)(=O)NC(=O)Nc1nc(OC)cc(OC)n1 | inactive | – |
| N[C@@H](Cc1cc(I)c(Oc2ccc(O)c(I)c2)c(I)c1)C(=O)O | inactive | – |
| CCCOC(=O)NCCCN(C)C | inactive | – |
| CCC(O)=C1C(=O)CC(C(=O)O)CC1=O (stereo not given) | inactive | – |
| CCC(C)OC(=O)N1CCCCC1CCO (stereo not given) | inactive | – |
| C#CCOC(=O)[C@@H](C)Oc1ccc(Oc2ncc(Cl)cc2F)cc1 | inactive | – |
| O=C(c1ccc(O)cc1O)c1ccc(O)cc1O | inactive | – |
| O=C(O)C1(C(=O)Nc2ccc(Cl)cc2Cl)CC1 | inactive | – |
| CCOC(=O)NCCOc1ccc(Oc2ccccc2)cc1 | inactive | – |
| CCOC(=O)C(C)Oc1ccc(Oc2nc3ccc(Cl)cc3o2)cc1 (stereo not given) | inactive | – |
| CCSC(=O)N(CC(C)C)CC(C)C | inactive | – |
| CC(C)CCCCCCc1ccc(O)cc1 | inactive | – |
| COc1nc(C)nc(NC(=O)NS(=O)(=O)c2ccccc2OCCCl)n1 | inactive | – |
| COC(=O)c1ccccc1S(=O)(=O)NC(=O)Nc1nc(OC(F)F)cc(OC(F)F)n1 | inactive | – |
| Oc1ccc(C(c2ccc(O)cc2)C(Cl)(Cl)Cl)cc1 | inactive | – |
| CCCN(CCC)C(=O)SCC | inactive | – |
| C[C@]12CC[C@@H]3c4ccc(O)cc4C[C@@H](CCCCCCCCCS(=O)CCCC(F)(F)C(F)(F)F)[C@H]3[C@@H]1CC[C@@H]2O (stereo not given in full) | inactive | – |
| CCCCOC(=O)C(C)Oc1ccc(Oc2ccc(C(F)(F)F)cn2)cc1 (stereo not given) | inactive | – |
| Cc1nn(C)c(Oc2ccccc2)c1C=NOCc1ccc(C(=O)OC(C)(C)C)cc1 | inactive | – |
| O=C(O)c1ccccc1 | inactive | – |
